# Assays:
# Assay in all cases: PBM binding z-score (relative to random genomic background probes); higher = stronger binding; sequences stand for … in GC…GCGATTGACAGCGTAGAATGAAGG
# [1] = test system: RARb homodimer (NR concentration 270 nM)
# Outline: (§1)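 Random background probes are the reference for binding z-scores. These scores derive from regression-normalized fluorescence on custom Agilent 4×180K protein-binding microarrays incubated 1 h with ligand-free nuclear receptor dimers. Binding was detected with antibodies against each partner (one per run).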
# [2] = test system: RARg:RXRa (NR concentration 270 nM, RXRa partner concentration 90 nM)
# Outline: as §1
# [3] = test system: RARg homodimer (NR concentration 270 nM)
# Outline: as §1
# [4] = test system: RXRa DBDmut IVT, anti-RXR (DBD mutation: RXRa K156A/R161A, NR concentration 90 nM)
# Outline: as §1
# [5] = test system: RXRa homodimer (NR concentration 180 nM)
# Outline: as §1
# [6] = test system: THRa:RXRa (NR concentration 90 nM, RXRa partner concentration 90 nM)
# Outline: as §1
# [7] = test system: THRa homodimer (NR concentration 90 nM)
# Outline: as §1
# [8] = test system: VDR:RXRa (NR concentration 270 nM, RXRa partner concentration 90 nM)
# Outline: as §1
# [9] = test system: VDR homodimer (NR concentration 270 nM)
# Outline: as §1
Sequence,PBM binding z-score [1],PBM binding z-score [2],PBM binding z-score [3],PBM binding z-score [4],PBM binding z-score [5],PBM binding z-score [6],PBM binding z-score [7],PBM binding z-score [8],PBM binding z-score [9]
CAAACTAGGTCAGAACAGGACAGTGAAGGATGAT,2.11,2.51,3.33,0.474,1.28,3.7,0.447,0.899,0.417
CCTACTAGGCCATTCAGAGGTCATTGATCATATG,4.46,4.99,3.55,2.14,4.11,3.42,2.03,4.33,3.93
TCATATAGGTAATGCAGGTGAAAGTCGGCATCTA,0.531,0.489,0.438,1.04,0.993,1.1,0.297,0.862,0.176
TCTGCTAGGTCAGTTGGTCAGTTAACGAGCTGCC,2.57,2.69,3.81,0.618,0.575,1.34,0.247,0.0446,-0.347
CGTCCAAGGTCAAGGACAGTGAAAGAGACTCGAA,3.94,6.19,6.78,3.26,5.3,3.74,2.83,3.75,2.03
TCTGCTAGGTCAACGAGGGTCAGCTAATCTGCTA,4.57,5.29,6.13,1.47,3.94,4.76,1.14,5.1,0.552
ATTTCTAGGTAAAGTTCAGTGAAAGATCGATAGA,2.55,2.02,2.7,1.59,1.44,1.48,0.574,2.11,2.39
CCTTAAGGGTCAAGGTTATAGCACGGGTGGTACG,4.66,6.46,6.85,2.7,6.61,3.66,1.03,4.72,2.39
ACTAGTTGGTCAGCTGAGATCACACACAATTCGG,0.406,0.638,0.88,0.396,0.449,0.991,-0.107,0.193,-0.0701
AGTCAAAGTTCATCTAAGTAACGTAAGATATGCT,3.78,5.58,6.53,4.81,5.21,2.57,-0.213,4.76,4.88
CTAGAAAGGTCGTGCTCAGGTGAGTATACCAAAC,2.93,4.96,3.62,2.16,4.44,4.02,0.909,3.1,0.842
CCTAGTTGGTCAGGAGGTCACACGCCGGATATGA,4.02,4.96,4.34,0.884,4.77,3.41,2.31,3.93,2.95
TCTTGTAGATCAATAGAGGTTGAGAAAGTGCGCT,-0.259,0.00331,-0.196,0.738,0.307,0.629,-0.723,0.789,-0.179
TCGATTAGTTGAAGGGCAACCGACGAGTCCGTTT,1.04,0.11,0.294,1.01,0.397,-0.146,-0.591,0.389,0.943
TGTCAAAATTCAAAGGTAACGTAAGTATCCACAC,0.464,0.501,0.807,-0.417,0.772,1.16,-0.046,0.436,0.102
CCAACGAGGGCATGAGTTGATAGCAAATGCCGAT,0.406,0.887,1.35,2.04,0.929,1.01,-0.114,1.09,1.2
ACTATTAGTTGAGACGAGGGCAAACGATAGGTTG,0.968,0.74,0.778,0.626,0.323,2.42,0.104,0.775,1.39
ACTCACGGGTCAACGAGGTTATAGCACGCGTATA,3.5,5.72,4.98,2.83,6.42,4.03,1.03,7.63,4.51
TCTTGTAGATCAGCAGGTTAAGAACGCTGGCCAA,-0.0185,-0.0606,-0.396,0.288,0.146,-0.0457,-0.571,0.123,-0.247
CTCGTAAGGTCGTGCTCAGGTGAGTATACCAAAC,2.05,3.84,2.77,2.39,2.68,4.18,2.99,2.61,1.5
GCGACTGGGGCATCAGCAGTTTACCATAACTTAA,0.541,0.124,0.341,0.507,0.0851,0.0532,-0.343,-0.0228,0.258
GCGACTGGGGCATCAGCAGGTTACCATTACTTAA,1.18,0.735,0.488,0.25,0.246,0.833,0.247,-0.244,-0.0861
CGAACTAGGTCATCTAGGACAGTGAATACATTGA,2.74,4.13,4.96,2.2,2.99,3.3,1.49,3.73,1.48
GATACAGGGTCAGCCAGAGGCCAGAGTATGGAAA,3.47,6.84,4.98,1.17,4.6,3.13,0.534,3.64,0.682
ATATGTAGCTTATCGGGTCATTCAGTTTGCGCAT,2.24,1.85,1.35,1.26,2.35,3.03,2.6,4.71,3.7
GCTAGTTGGTCAGTAAAAGGTCACATACCGGTCG,5.15,5.2,4.75,0.819,4.95,3.52,1.86,3.89,1.74

Sequence,PBM binding z-score [1],PBM binding z-score [2],PBM binding z-score [3],PBM binding z-score [4],PBM binding z-score [5],PBM binding z-score [6],PBM binding z-score [7],PBM binding z-score [8],PBM binding z-score [9]
CGAACTAGGTCAGAACATGACAGTGAAGGATGAT,1.74,2.34,2.89,0.671,1.33,1.24,0.0482,0.229,0.133
CGTCCAAGGGCATAGGAGGTCAGTGAAGACAGAT,3.72,3.42,3.68,1.44,2.65,4.64,0.738,3.99,2.25
TCTGCTAGGTCGGTTGGTCAGCTAACGAGCTGCC,0.194,0.057,0.0646,-0.000892,-0.389,-0.409,-0.643,-0.462,-0.816
GGAACAAGGGCAAGTTGATAGCAGAGTTTGATGG,1.92,1.5,2.02,1.47,0.773,1.14,0.372,0.829,1.27
GCTCGGAGGACAAGGTCAGAGATTTGTCCGTAGA,2.83,2.84,3.13,0.212,2.23,2.82,1.51,1.22,0.17
CCTATTAGTTGACCATAGGGGCAACCGAAGCTCG,1.3,0.669,0.729,0.6,0.362,0.842,0.596,0.497,0.581
TTACCAAGGTGAAAGGTTGTTGATGCACGCCTTG,0.999,1.65,0.911,0.0428,2.58,2.15,0.748,1.15,0.0809
CCCTACGGGTCACTGACAGGTTATAGCATTTGGA,3.42,5.77,4.37,0.859,4.97,2.93,0.405,3.56,1.07
CGAACTAGGTCAAGGACAGGGAATCTCCGCACGC,3.19,4.09,5.13,1.35,2.84,3.13,2.25,1.09,0.294
AGTCAAAGTTCAAGACGAGGTAACGTAAAGCACG,3.6,5.81,6.02,3.8,4.59,3.9,0.783,4.07,2.85
ACTCGGAGGACAAAGGTCAAAGCTACGCCAGTGA,5.02,7.08,6.07,1.75,6.78,4.03,0.972,4.8,2.28
CTACCAAGGTGAACAAGGGCGTTGATTACTATTC,1.26,1,0.99,0.764,0.725,2.13,0.707,4.73,0.903
CCCGAAAGGTCGGTTGAGGTGAGTATACGGATAA,2.61,2.9,3,0.858,2.41,4.99,1.8,2.57,0.636
TTACCAAGGTGAGCTGAGGTGGTTGATCCAACTC,-0.15,0.00376,-0.00239,-0.813,0.0948,2.98,-0.0561,-0.288,-0.641
CTACCAAGGTGAACAAGGTCGATGATTACTATTC,2.03,1.58,1.71,0.696,1.61,2.89,1.41,4.83,0.758
ATCTCTAGGTATCAAGTTCAGTGAAAGAGAGGAC,1.89,1.07,1.17,1.34,0.64,1.03,0.846,1.94,2.79
TCTAGCAGGCCACAGGGTCACTCAAGAGGTACGG,3.28,3.5,2.75,0.4,3.39,2.94,1.16,2.93,2.07
TGTCAAACTTCAAAGGTAACGTAAGTATCCACAC,0.582,0.654,0.586,-0.455,0.655,1.1,-0.0249,0.41,-0.101
ATATGTAGGTTATCGGGTCATTAAGTTTGCGCAT,3.05,3.13,2.3,1.7,3.23,3.25,2.55,6.04,4.46
GCTAGCAGGCCATTTGGGTCACTGAATGACGGGC,1.94,0.989,1.4,0.125,0.735,1.95,0.65,0.821,0.43
GCTTACGGGTCAGAGGTTATAGCATGAATAGAAT,2.66,4.85,3.51,1.24,6.16,2.66,-0.0589,3.48,0.979
TCATATAGGTAAATGCTAAGTGAAAGTCCGATCT,0.0173,0.4,0.337,1.68,0.615,0.0115,-0.264,0.987,0.0364
TAGCCTAGGTCCGATCGGGCCAGTATACGCTATA,-0.854,-0.722,-0.738,-0.969,-0.677,0.334,-0.898,-0.91,-0.952
AGAACGATGGCACGCTGAGTTGATAGCAGAGTAG,-0.907,-0.162,-0.0451,-0.483,-0.397,-0.632,-1.01,-0.574,-0.128
CCGACTTGGGCAGAAAGGTTACCATACCATCCGG,1.52,0.806,0.702,-0.476,1.3,0.651,-0.379,0.0426,-0.411
ACAGACAGGTGATCAAGGTAACTCAGGCTATCAT,0.159,0.183,0.508,-0.511,0.28,1.72,0.997,0.483,-0.138
